Out of some 120,000 compounds screened, about 5,300 (4.4%) were called active. Roughly 22% stayed inconclusive and do not appear here. The entries come from a sample that favours actives as a whole. Where a call stands in place of a potency, no number is given. Values without a mark were called inactive. The call rests on the fitted dose curve; in most records, active means well fitted inhibition curve with a large enough effect; inconclusive means small, poorly fitted or top-dose-only effect; inactive means no such curve, though single readings can be large or run the other way.
Potency means the concentration at half of the fitted maximal effect.

The test is described as follows: qHTS Primary assay for Inhibitors of Plasmodium falciparum Dd2 growth in vitro. Further: nearly all actives have a fitted effect of over 65% in size. To be noted: P. falciparum Dd2 growth, SYBR Green, 72 h; series mostly up to 28.9 µM. The text has this: Malaria, a parasitic disease spread to humans through the bite of a Plasmodium infected Anopheles mosquito, continues to be a global health burden affecting millions of people, with an estimated 228 million cases and 405,000 deaths in 2018. Concerns about safety and limitations of current antimalarial treatments strongly emphasize the need to develop new therapeutic options. The scarce number of chemotypes and validated drug targets with efficacy against the liver stage, have hindered development of new antimalarials. To address this, a chemoprophylactic drug discovery effort was conducted through a combined phenotypic high-throughput asexual blood stage and liver stage screen, providing a robust foundation to identify liver-stage active lead chemotypes. Compounds were initially screened against Plasmodium falciparum Dd2 strain parasites using a in vitro SYBRGreen-1 based 72 hr proliferation assay to identify novel chemotypes to advance to liver stage assays. NIH/NCATS Early Translation Branch Assay Submitter (PI): Anton Simeonov Ph.D.
Malaria-vivax Assay Protocol: PROTOCOL TABLE (as described by Inglese et al., 2007) SEQUENCE No. (e.g., 1, 2, 3, etc.); […] (e.g., Cells, Incubation, Reagent, etc.); VALUE; DESCRIPTION SEQUENCE, Parameter, Description 1; Reagent; 3 uL complete malaria growth medium, 1536 TC treated Black clear bottom plate 2; Controls; 23 nL positive control artesunate (300 nM final) to column 1; Neutral control DMSO to columns 2-4 3; Compound; 23 nL of compounds in dose response concentration (29 uM to 0.5 nM final) 4; Reagent; 5 uL malaria infected red blood cells (2.5% hematocrit final, 0.3% parasitemia 5; Time; 72 hours at 37C (5% O2, 5% CO2, 90% N2; 95% Rh) 6; Reagent; 2 uL lysis buffer/SYBRGreen-1, 25 sec shake immediately following dispense 7; Time; ~16 hours at 37C (5% O2, 5% CO2, 90% N2; 95% Rh) 8; Detector; EnVision (PerkinElmer) bottom read at 485/14nm excitation and 535/25 nm emission NOTES (numbers refer to sequence above): 1; Complete Malaria Growth Media: 1X RPMI-1640 w/L-glutamine, 5.5g/L Albumax II, 367 uM Hypoxanthine, 25 mM HEPES, 0.25% Sodium Bicarbonate, 35 uM Gentamicin sulfate 2; Controls were added using the Kalypsis Pintool (Wako USA) equipped with 1536 pinhead 3; Compounds were added in a 7-point, titration with a high final concentration of 29 uM by Pintool from seven inter-plate titrations of library plates and two DMSO control plates at the beginning and end (see Yasgar et al., 2008). 4; Red blood cells infected with Plasmodium falciparum Dd2 parasites were used. 6; Lysis buffer: 20 mM Tris-HCl, 10 mM EDTA, 0.16% Saponin, 1.6% Triton-X, 10X SYBR Green. REFERENCE: Inglese J, Shamu CE, Guy RK. 2007. Reporting data from high-throughput screening of small-molecule libraries. Nat Chem Biol. doi:10.1038/nchembio0807-438 Yasgar A, Shinn P, Jadhav A, Auld D, Michael S, Zheng W, Austin CP, Inglese J, Simeonov A. 2008. Compound Management for Quantitative High-Throughput Screening. J Lab Autom 13:79-89. doi:10.1016/j.jala.2007.12.004
A general note: qHTS replaces the single test concentration by a dilution series.
Take `CC(C)(C)C(=O)Cn1ccn2nc3c(c2c1=O)CCCC3`: the Potency entry was “inactive”.

Consider `Cc1cc2nc3n(c(=O)c2n1CC(=O)NC(C)CCc1ccccc1)CCCC3` (stereo not given), for which the Potency entry is “inactive”. For `COc1ccc2c(CNCCc3ccccc3C)c(C(=O)O)n(Cc3ccccc3C)c2c1`, the activity, negative = inhibition is 54.4% [at 5.79 µM]. `COc1cccc(CNCc2c(C(=O)O)n(Cc3ccc(C)cc3)c3cc(C)ccc23)c1OC`: the Potency was 10 µM (active). On to `CCc1ccc(CNCc2c(C(=O)O)n(Cc3ccc(F)cc3Cl)c3cc(OC)ccc23)cc1`, for which the Potency result was “inactive”. `O=C(CCCc1ccccc1)N1CCCC(c2nc(C3CCOCC3)no2)C1` (stereo not given): the Potency entry is “inactive”. As to `Cn1cc(CN2CCOC[C@H](Oc3ccc(S(C)(=O)=O)cc3)C2)c2ccccc21`, the Potency was 10 µM (active).

Regarding `COc1ccc(O[C@H]2COCCN(Cc3nccn3C)C2)cc1`, the Potency result is “inactive”.

`CC(C)CN1CCOC[C@H](Oc2ccc(S(C)(=O)=O)cc2)C1`: the Potency entry was “inactive”. In the case of `COc1ccc(CC(=O)N2CCC(Cc3nc(-c4ccccc4)no3)CC2)cc1OC`, the Potency result was “inactive”. On the same count and under the same terms, with `COc1ccc(-c2noc(CC3CCN(C(=O)Cc4ccc(C)cc4)CC3)n2)cc1` the entry was “inactive”; with `COc1ccc(-c2noc(CC3CCN(C(=O)Cc4ccc(OC)c(OC)c4)CC3)n2)cc1`, 11.2 µM (active). For the compound `N#Cc1ccc(C(=O)N[C@@H](Cc2ccccc2)C(=O)N2CCCOCCNC(=O)CC2)cc1`, the Potency result was “inactive”. As for `CC(C)(C)C(=O)N1CCC(c2nn(-c3ccc(F)cc3)c(=O)[nH]2)CC1`, the Potency entry was “inactive”. Regarding `Cc1ccc(NC(=O)N2CCc3[nH]c4ccc(F)cc4c3C2)cc1`, the Potency result is “inactive”. As for `COCc1cn([C@H]2CO[C@H]3[C@@H]2OC[C@H]3OC(=O)Nc2cccc(C#N)c2)nn1`, the Potency result is “inactive”. For the compound `CCOc1ccccc1NC(=O)Cn1c(=O)n(Cc2ccccc2)c(=O)c2c(C)c(C(=O)N(C)C)sc21`, the Potency was 3.16 µM (active). Consider `COc1cccc(-n2c(=O)c3c(C)c(C(=O)N(C)C)sc3n(CC(=O)NCCc3ccc(OC)c(OC)c3)c2=O)c1`, for which the Potency result was “inactive”. Consider `Cc1c(C(=O)N(C)C)sc2c1c(=O)n(-c1ccc(F)cc1)c(=O)n2CC(=O)N(C)c1ccccc1`, for which the Potency result is “inactive”. As for `COc1ccc(Nc2ccc3c(n2)CN(Cc2ccccc2C)C(=O)CO3)cn1`, the Potency entry is “inactive”.

Take `COCCOCC(=O)N1CCC2(CC1)NCCc1c2[nH]c2ccccc12`: the Potency result is “inactive”. In the case of `O=C(COc1ccc(F)cc1)N1CCC2(CC1)NCCc1c2[nH]c2ccccc12`, the Potency is 10 µM (active). Turning to `O=C(C1CCCO1)N1CCC2(CC1)NCCc1c2[nH]c2ccccc12` (stereo not given), the Potency result was “inactive”. On the same count and under the same terms, with `Cc1nc2ncccn2c1C(=O)N[C@@H]1CCOC[C@H]1Oc1ccccn1` the entry was “inactive”. Still for that read-out and setting: with `Cc1ccc2c(C(=O)O)cc(NC(=O)C(C)C)cc2n1` the entry was “inactive”; with `Cc1ccccc1NC1CCn2c(nc(C)c2C(=O)Nc2ccc(F)cc2)C1` (stereo not given), “inactive”. For the compound `CCN(CCCNC(=O)c1nnn2cc(-c3ccccc3)[nH]c(=O)c12)c1ccccc1`, the Potency was 8.91 µM (active). Turning to `CCN(CCCNC(=O)c1cc2cc3cc(OC)ccc3nc2s1)c1ccccc1`, the Potency result was “inactive”.

In the case of `CCN(CCCNC(=O)Cn1ncc2c([nH]c3ccccc32)c1=O)c1cccc(C)c1`, the Potency entry is “inactive”. Take `Cc1nn(C)cc1CN(C)C(=O)C1CN(S(=O)(=O)c2cccnc2)CC12CCCCC2` (stereo not given): the Potency entry was “inactive”.

`COc1cc(=O)n2c(c1C(=O)Nc1cccc(Br)c1)CCCC2`: the Potency result was “inactive”. Consider `CCOc1ccc(-c2cc3nc(C4CCN(C(=O)OC(C)(C)C)CC4)c(C(=O)Nc4cccc(CC)c4)cn3n2)cc1`, for which the Potency is 7.94 µM (active). For `CCc1cccc(NC(=O)N2CCC(c3noc(COc4ccc(F)cc4)n3)CC2)c1`, the Potency result was “inactive”. As to `CCOc1ccc(-c2cc(C)n3nc(C(=O)Nc4ccc(C)c(C)c4)cc3n2)cc1`, the Potency entry is “inactive”. On to `O=C(C[C@@H]1CCNC[C@@H]1Cc1cc(COc2ccccc2)on1)NCc1ccco1`, for which the Potency result is “inactive”. With `CCc1cccc(NC(=O)CN2C(=O)NC(c3ccc(Cl)cc3)C3=C2COC3=O)c1` (stereo not given), the Potency result was “inactive”. Consider `Cc1ccc(-c2nnc(C3CN(C(=O)c4cc(C)cc(C)c4)CC34CCOCC4)o2)cc1` (stereo not given), for which the Potency entry is “inactive”.

As to `O=[S+]([O-])(c1ccccc1)N1CC2(CCCCN2Cc2cccnc2)Cc2ccccc21` (stereo not given), the Potency was 8.91 µM (active). In the case of `C[S+](=O)([O-])N1Cc2ccccc2CC2(CCN(Cc3cccnc3)CC2)C1`, the Potency result was “inactive”.

Consider `CC(=O)NCC(=O)N1Cc2ccccc2CC2(CCCN2Cc2cccnc2)C1` (stereo not given), for which the Potency entry is “inactive”. Consider `CN1CCCN(S(=O)(=O)c2ccccc2)CCC(=O)NCC1`, for which the Potency entry was “inactive”. Turning to `CC(C)c1noc(-c2cccn3c(CNC(=O)c4ccc(C(C)(C)C)cc4)nnc23)n1`, the Potency result is “inactive”. On to `Cc1nc(-c2ccc(Cl)cc2)n(Cc2cc(F)cc(F)c2)c(=O)c1CCO`, for which the Potency result was “inactive”.

In the case of `CCOc1ccc(C(=O)/C=C/c2cn(CC(O)CN3CCCCCC3)c3ccccc23)cc1` (stereo not given), the Potency is 12.6 µM (active). Same read-out and setting: the value for `CCOc1ccc(C(=O)N2CCCN(C(=O)C3CC3)c3ccccc32)cc1` was “inactive”; that for `COc1ccc2cc(C(=O)N3C[C@@H](Oc4ccccc4)C[C@H]3C(=O)N3CCOCC3)[nH]c2c1` was “inactive”; that for `Cc1nc2c(c(C)nn2-c2ccccc2)c(C)c1CCC(=O)NCCc1ccc(Cl)cc1` was “inactive”. For `COC(=O)c1ccc(NC(=O)CCc2c(C)nc3c(c(C)nn3-c3ccc(C)cc3)c2C)cc1`, the Potency was 6.31 µM (active). In the case of `Cc1ccc(CNC(=O)CCc2c(C)nc3c(c(C)nn3-c3ccccc3)c2C)cc1`, the Potency result is “inactive”. Still for that read-out and setting: with `Cn1cc(-c2ccccc2)cc1C(=O)NCc1ccc(N2CCOCC2)cc1` the entry was “inactive”.

The record behind these values is PubChem BioAssay AID1347417 (National Center for Advancing Translational Sciences (NCATS), 2020).
